Source: PubChem BioAssay (EPA / NIEHS)
Where “and” joins values, the source holds several entries; their conditions need not be identical. Equal entries are not always repeated. The source holds several records for some structures; these can differ, active in one and inactive in another. Calls of active or inactive are those of the source. The calls were made as follows: active = hit-call score of the fitted dose curve at least 0.9, where 1 is the maximum; inactive = score below 0.9.

Experiment: CCTE_Shafer_MEA_dev_per_burst_spike_percent: CCTE's Neural Network Formation Assay for Percent of Spikes in a Burst, Shafer Lab (AID 2284032)
Experimental: CCTE_Shafer_MEA_dev assay is conducted using Axion Biosystems 48 well microelectrode array (MEA) plates and Maestro recording system. Each well of the MEA plate contains a grid of 16 microelectrodes embedded in the culture surface. Electrically active cells, such as neurons, can be cultured over the electrodes, and electrical activity in these cells can be recorded extracellularly. The spontaneous firing of neurons is captured from each electrode on a microsecond timescale providing both temporally and spatially precise data. […] The CCTE_Shafer_MEA_dev assay uses primary cultures of rat cortical neurons. Recordings are made on days post-plating 5, 7, 9 and 12. As these cultures mature over time, neural networks develop functional activity and form cohesive networks in which electrical activity can be highly coordinated. CCTE_Shafer_MEA_dev_per_burst_spike_percent is 1 of 19 assay components of the CCTE_Shafer_MEA_dev assay. It measures the percentage of spikes (action potential firings) in a single-electrode burst (temporally-clustered group of spikes) as the total number spikes in bursts divided by the total number of spikes during a recording in a microelectrode array (MEA) using Axion Biosystems Maestro 768 channel amplifier with the AxIS adaptive spike detector. The percent of spikes in bursts is averaged across the actively bursting electrodes to report a well-mean value. To collapse across multiple recordings made on days post-plating 5, 7, 9 and 12, the trapezoidal area-under-the-curve of the component is calculated.Data from the assay component CCTE_Shafer_MEA_dev_per_burst_spike_percent was analyzed into 1 assay endpoint. This assay endpoint, CCTE_Shafer_MEA_dev_per_burst_spike_percent, was analyzed in the negative analysis fitting direction relative to DMSO as the negative control and baseline of activity. Using a type of functional reporter, gain or loss-of-signal activity can be used to understand electrical activity.
On the day prior to culture, each well was coated thoroughly with 150 uL of 0.05% polyethyleneimine (PEI, Sigma Cat P3143) in 50 mM HEPES (Sigma Cat H7523) at a pH of 8. The plate was incubated at 37C for one hour. PEI was rinsed out with 500 uL of sterile water three times. Plates were stored at 4C until the day of culture. This culture was plated at a seeding density of 1.5 x 10^5 cells/well on a 48-well MEA plate, prepared as described above. Cells were administered via a 25 uL media/laminin ([…]; Sigma Cat L2020-1MG) drop directly onto the microelectrode array, as adding the cells with the laminin results in better attachment than pre-coating with laminin. After 2 hours, an additional 475 uL of cortical media was added and the cells returned to the incubator. Exposure starts at day 0 of plating and is continued over twelve days of network development until the experiment is terminated. Cells are fed with fresh medium on DIV 5 and 9, following the recordings on those days. The entire volume of media in the well is exchanged and any vehicle or compound treatment is renewed. Complete details are found in OP-NHEERL/ISTD/SBB/TJS/2015-03-r0 (available on request, email shafer.tim@epa.gov). Measurement of the electrical activity is non-invasive, and recordings can be made from the same plate over multiple different days of the culture. In cortical neurons, this allows for the measurement of extracellular action potentials over the period during which networks form in the MEA plate.

Row | SMILES | outcome | AC50
1 | O=P(OCCCl)(OCCCl)OCCCl | inactive | –
2 | CC(C)(O)c1cnn2c(-c3ccc(F)c(-c4c(F)cccc4C#N)c3)cnc2n1 | – | 10 µM (active)
3 | COC(=O)Nc1nc2ccccc2[nH]1 | inactive | –
4 | CCNS(=O)(=O)C(F)(F)C(F)(F)C(F)(F)C(F)(F)C(F)(F)C(F)(F)C(F)(F)C(F)(F)F | – | 15 µM (active) and 3.54 µM (active)
5 | Clc1ccc(C(c2ccc(Cl)cc2)C(Cl)Cl)cc1 | – | 4.86 µM (active)
6 | ClC1=C(Cl)[C@]2(Cl)[C@H]3[C@H]([C@@H]4C=C[C@H]3C4)[C@@]1(Cl)C2(Cl)Cl | – | 5.76 µM (active)
7 | Clc1ccc(C(c2ccc(Cl)cc2)C(Cl)(Cl)Cl)cc1 | – | 3.45 µM (active) and 6.66 µM (active)
8 | CNC(=O)Oc1cccc2c1OC(C)(C)C2 | inactive | 15.5 µM (active)
9 | OCCOCCO | inactive | –
10 | [O-][Cl+]O | inactive | –
11 | CC(C)(C)C(O)(CCc1ccc(Cl)cc1)Cn1cncn1 (stereo unspecified) | – | 15 µM (active)
12 | COP(=S)(OC)SCN1C(=O)c2ccccc2C1=O | – | 32.8 µM (active) and 51.5 µM (active)
13 | C1=Cc2cccc3cccc1c23 | inactive | –
14 | [Cl-].[Cl-].[Hg+2] | – | 0.882 µM (active)
15 | CN(C)[C@@H]1C(=O)C(C(N)=O)=C(O)[C@@]2(O)C(=O)C3=C(O)c4c(O)cccc4[C@@](C)(O)[C@H]3C[C@@H]12 | inactive | –
16 | ClC1=C(Cl)C2(Cl)C3C(Cl)C=CC3C1(Cl)C2(Cl)Cl (stereo unspecified) | – | 4.18 µM (active)
17 | CCCCOC(=O)c1ccccc1C(=O)OCc1ccccc1 | inactive | –
18 | CCC[CH2][Sn]([Cl])([CH2]CCC)[CH2]CCC | – | 0.0758 µM (active)
19 | CC(C)COC(=O)c1ccccc1C(=O)OCC(C)C | – | 23.1 µM (active)
20 | Nc1cc(Cl)cc(C(=O)O)c1Cl | inactive | –
